Experimental findings from PubChem BioAssay (NCI) are described below.

The structures appear in SMILES notation. About 83,000 compounds went through this panel and 20% of them were active in at least one assay; those are over-represented in the sample as a whole.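 How to read the values: 0–100, growth inhibition (40 = 60% inhibited); 0, no net growth; -100 to 0, cell death (-40 = 40% of starting cells died; -100 = all dead).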 Values without a mark were called inactive. Active and inactive are the calls of the source.

The test system of this test is OVCAR-5 ovarian. The test is described as follows: NCI-60 one-dose screen, 48 h (100 = growth as untreated, 0 = no growth, -100 = all killed). To be noted: 10 µM. The method, then:
Growth inhibition of the OVCAR-5 human tumor cell line is measured as a screen for anti-cancer activity. Cells are grown in 96 well plates and exposed to the test compound for 48 hours. Compounds are tested at a single concentration, which is 10^-5 M for most compounds. The reported endpoint is percent growth (GI% or GIPRCNT), where numbers from 0 - 100% represent growth inhibition, and numbers from -100% - 0 represent cell death. For example, a value of 40 represents 60% growth inhibition. A value of 0 means no net growth occurred over the course of the experiment. A value of -40 indicates 40% of cells at the beginning of the experiment died by the end of the experiment. A value of -100 means all cells are dead at the end of the experiment.
NCI-60 Human Tumor Cell Lines Screen was performed using the standard one-dose NCI protocol, which is described in more detail at https://dtp.cancer.gov/discovery_development/nci-60/default.htm.
Compounds with GIPRCNT values below 10 were considered active. Activity score was based on GIPRCNT using the following formula: […]
Score is 0 for GIPRCNT values of 100 or above, 50 for GIPRCNT values of 0, and 100 for GIPRCNT values of -100.
As for `Cc1ccc(CSc2nc(Cl)c(C#N)c(-c3ccc(F)cc3)n2)cc1`, the growth is 94.1%. With `N#Cc1c(-c2ccc(Cl)cc2)cc(-c2ccccc2)nc1OCc1ccccc1` the figure was 92.9%. As for `O=S(=O)(Nc1ncccn1)c1ccc(-n2c(-c3ccc(Br)cc3)nc(-c3ccccc3)c2-c2ccccc2)cc1`, the figure is 70.5%; as for `CN(C)c1ccc(/C=C/c2nc3ccccc3c(=O)n2CC(=O)Nc2ccccc2)cc1`, 89.1%; as for `CC(=O)Oc1ccccc1C(=O)Oc1ccc(C(=O)/C=C/c2ccncc2)cc1`, 62.7%.

`COc1ccc(CCN2C(=O)/C(=C/c3csc(C#N)n3)SC2=S)cc1OC`: the growth was 116%.

`CC1(c2ccccc2)NC(=O)N(CC(=O)Nc2ccc(C(=O)/C=C/c3ccc(Br)cc3)cc2)C1=O` (stereo not given): the growth was 76%. As for `COC(=O)c1c(C(=O)OC)c2n(c1C)[C@@H]([C@@H](C)[C@H]1CC[C@H]3[C@@H]4CCC5=CC(=O)CC[C@]5(C)[C@H]4CC[C@]13C)SC2`, the figure is 54.2%. With `Cc1ccc(/C=C/C(=O)c2ccc(NC(=O)CSc3nnc(-c4c[nH]c5ccccc45)n3-c3ccccc3)cc2)c(C)c1` the figure was 77.3%; with `Cc1nn(-c2ccccc2)c2ncn(CC(=O)N/N=C/c3c[nH]c4ccccc34)c(=O)c12`, 103%. With `C=CC(=O)Nc1ccc(C(=O)/C=C/c2ccc(N(C)CCF)cc2)c(O)c1` the figure was -49.3% (active); with `CCOC(=O)CNC(=O)CN(Cc1ccccc1)C(=O)[C@@]1(C)CCC[C@]2(C)[C@H]3CC4C(C(C)C)=C[C@]3(CC[C@H]21)[C@@H]1C(=O)CCC(=O)[C@H]41`, 97.8%. Take `O=C(Cn1cc(CSc2nnc3oc4ccccc4n23)nn1)Nc1cccc(Cl)c1`: the growth is 87.8%. With `COc1ccc(CN2[C@H](C(=O)NCc3ccc(C(=O)NO)cc3)Cc3c([nH]c4ccccc34)[C@H]2C2CC2)cc1` the figure was 34.4%; with `CO[C@H]1CSS[C@@H]1Cn1nc(-c2ccc(Oc3ccccc3)cc2)c2c(N)ncnc21`, 28.5%. With `O=C(c1ccc(Cl)cc1)C1[C@H](c2ccccc2Br)[C@@H](c2ccccc2)NC12C(=O)Nc1ccccc12` (stereo not given in full) the figure was 4.22% (active).

For `Cc1ccc(-c2cc(C(=O)N=Nc3c(O)[nH]c4ccccc34)c3ccccc3n2)cc1`, the growth was 69.4%.

`CCCCOc1ccc(Nc2nc3ccccc3nc2Nc2ccc(OCCCC)cc2)cc1`: the growth is 128%. As for `CC(=C(c1ccc(OCCN2CCCCCC2)cc1)c1ccc(OCCN2CCCCCC2)cc1)c1ccc(Cl)cc1`, the figure is -100% (active); as for `C#CCNC(=O)CCC(=O)OC[C@]12CC[C@@H](C(=C)C)[C@@H]1C1CC[C@@H]3[C@@]4(C)CCCNC(C)(C)[C@@H]4CC[C@@]3(C)[C@]1(C)CC2` (stereo not given in full), 47.3%. With `CC1=C2C(=C[C@@](C)(COCOCCCl)[C@@H]2O)C(=O)[C@](C)(O)C12CC2`, the growth is -56.6% (active). As for `O/N=C(\CSc1nnc(-c2c[nH]c3ccccc23)n1-c1ccccc1)c1ccc(Br)cc1`, the figure is -82.5% (active); as for `COc1cc(/C=C/C(=O)c2ccc(C(F)(F)F)cc2)ccc1Oc1nc(Nc2ccc(F)cc2)nc(N(C)C)n1`, 92.7%. As for `COc1cc(C2CC(c3ccc(C)cc3)=Nc3c(N)nc(N)nc3N2)ccc1Oc1nc(Nc2ccc(F)cc2)nc(N(C)C)n1` (stereo not given), the figure is 99.6%; as for `CCCCCc1ccc(S(=O)(=O)N(C(C)=O)c2cc(-c3csc(N(C)C(C)=O)n3)ccc2N2CCN(C)CC2)cc1`, 57.6%. With `CCN1CCN(c2ccc(NC(=O)Nc3ccc(-c4cc(C(=O)NC(C)C)c5ncccc5n4)cc3)cc2C(F)(F)F)CC1` the figure was -83.2% (active).

For the molecule `C/C(=C\c1ccc(O)cc1O)c1ccc2ccc(O)cc2[o+]1`, the growth is 192%. With `COc1ccc2[nH]cc(/C=N/Nc3ccc(Br)cn3)c2c1` the figure was 55.3%; with `O=C(CSc1nnc(-c2c[nH]c3ccccc23)n1-c1ccccc1)c1ccc(Br)cc1`, 58.3%; with `COc1ccc(/C=N/N=C(\C)c2ccc3c(c2)Nc2ccccc2S3)cc1O`, 71.4%.

For the molecule `COc1ccc2nc(Cl)c(-c3cc(-c4ccccc4)nc(=S)[nH]3)cc2c1`, the growth was 95.1%. As for `CN1CCN(c2ccc(C(=O)/C=C/c3ccc(C#N)cc3)cc2)CC1`, the figure is 127%; as for `COc1ccc(-c2cc(-c3cc(C(=O)c4ccccc4)n4ccc(C)cc34)nc(N)c2C#N)cc1`, 90%; as for `CCC(C)S(=O)(=O)c1oc(-c2ccc(C)cc2)nc1S(=O)(=O)c1ccccc1` (stereo not given), -91.3% (active). Consider `COc1ccc(C(=O)Nc2ccc(-c3ccc4c(c3)NC(=O)/C4=C\c3ccc[nH]3)cc2)cc1`, for which the growth was 51.8%.

Consider `O=C(CSc1nnc(-c2c[nH]c3ccccc23)n1-c1ccccc1)Nc1ccc(C(=O)/C=C/c2cccc([N+](=O)[O-])c2)cc1`, for which the growth is 103%. With `COc1ccc(C(=O)/C=C/c2cc(C(F)(F)F)cc(C(F)(F)F)c2)cc1S(N)(=O)=O` the figure was -93.6% (active); with `CCOC(=O)C1=C(N)N(c2ccc(Cl)cc2)C2=C(C(=O)CC(C)(C)C2)C1c1ccc(N2CCOCC2)cc1` (stereo not given), 106%; with `O=C(Nc1cccc(-c2cn(-c3ccc4oc(=O)ccc4c3)nn2)c1)Nc1cc(C(F)(F)F)cc(C(F)(F)F)c1`, 66.4%. Regarding `Nc1nnc(-c2c[nH]c3ncccc23)c(-c2c[nH]c3ccc(Br)cc23)n1`, the growth is 68.2%.
